Reference: PubChem BioAssay (Tox21)
Values without a mark were called inactive. Inconclusive results are not listed. A call without a number means that no potency is given here. Active and inactive are the calls of the source. Unless noted, calls follow the shape of the full dose curve.

Legend:
[1] = Nuclear factor erythroid 2-related factor 2/antioxidant responsive element (Nrf2/ARE) small molecule agonists: qHTS cell viability counter screen in human keratinocytes (AID 1919968; active = well fitted curve in the direction sought with a large enough effect in the repeat runs; an effect the other way counts as inactive or inconclusive; also: nearly all actives have a fitted effect of over 55% in size)
Outline: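 CellTiter-Fluor fluorescence, read 1 h after reagent, gave viability in the same wells as the ARE-luciferase assay. KeratinoSens cells (1,500/well) had 23 h compound exposure at 37 C/5% CO2 following 5 h plating.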

[2] = Nuclear factor erythroid 2-related factor 2/antioxidant responsive element (Nrf2/ARE) small molecule agonists: luciferase reporter gene qHTS assay in human keratinocytes (AID 1919969); also: nearly all actives have a fitted effect of over 35% in size
[3] = target: Gonadotropin-releasing hormone receptor (Homo sapiens) (UniProt P30968); assay: Human gonadotropin-releasing hormone receptor (GnRHR) small molecule agonists, calcium flux assay in GnRHR-HEK293 cells (AID 1920063); also: nearly all actives have a fitted effect of over 35% in size
Chain of Gonadotropin-releasing hormone receptor (Homo sapiens) (P30968 whole entry, looked up): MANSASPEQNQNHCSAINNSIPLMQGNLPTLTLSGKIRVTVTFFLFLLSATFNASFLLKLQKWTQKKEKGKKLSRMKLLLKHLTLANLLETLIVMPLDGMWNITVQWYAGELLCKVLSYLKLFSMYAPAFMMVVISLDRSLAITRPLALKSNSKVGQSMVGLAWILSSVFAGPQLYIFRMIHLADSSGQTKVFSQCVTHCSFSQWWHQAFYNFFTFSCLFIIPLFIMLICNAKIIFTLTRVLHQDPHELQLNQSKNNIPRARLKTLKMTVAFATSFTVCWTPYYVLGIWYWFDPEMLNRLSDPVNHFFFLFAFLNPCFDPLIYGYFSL
Outline: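 Agonist mode: compounds at 15 concentrations, in triplicate, went onto calcium dye-loaded GnRHR-HEK293 cells. Intracellular calcium was then followed as 480/540 nm fluorescence at 1 s intervals over 3 min.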

[4] = target: KiSS-1 receptor (Homo sapiens) (UniProt Q969F8); assay: Human kisspeptin (KISS1R) small molecule agonists, calcium flux assay in KISS1R-HEK293 cells (AID 1920064; active = well fitted curve in the direction sought with a large enough effect in the repeat runs; an effect the other way counts as inactive or inconclusive)
Chain of KiSS-1 receptor (Homo sapiens) (Q969F8 whole entry, looked up): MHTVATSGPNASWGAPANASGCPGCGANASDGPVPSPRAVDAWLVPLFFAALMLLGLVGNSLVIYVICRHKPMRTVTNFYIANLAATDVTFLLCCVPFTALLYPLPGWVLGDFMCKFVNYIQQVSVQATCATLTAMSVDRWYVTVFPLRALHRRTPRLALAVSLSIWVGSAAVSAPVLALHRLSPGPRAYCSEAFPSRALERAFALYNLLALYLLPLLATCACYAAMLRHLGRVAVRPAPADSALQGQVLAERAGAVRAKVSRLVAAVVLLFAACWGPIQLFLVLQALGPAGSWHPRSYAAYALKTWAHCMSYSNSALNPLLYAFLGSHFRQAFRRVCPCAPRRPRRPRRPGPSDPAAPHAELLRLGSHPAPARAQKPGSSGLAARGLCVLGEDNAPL
Outline: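 Agonist mode: intracellular calcium rise tracked at 1 s intervals over 3 min (480/540 nm) immediately after compound addition to dye-loaded KISS1R-HEK293 stable cells. Each compound tested at 15 concentrations in triplicate.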

[5] = G protein-coupled receptor (GPCR) small molecule agonists, calcium flux assay: HEK293 wild type cell line counter screen (AID 1920065)
Outline: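 Calcium flux counter screen: compound added in agonist mode at 15 concentrations in triplicate to dye-loaded parental HEK293 cells. Fluorescence (480/540) read kinetically for 3 min; ATP served as positive control.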

[6] = p53 small molecule agonists, cell-based qHTS assay with human liver microsomes: qHTS cell viability counter screen (AID 1963579); also: nearly all actives have a fitted effect of over 45% in size
Outline: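 Cytotoxicity counter screen: p53RE-bla, 4,000 cells/well; 5 h settle, 37 C/5% CO2; cpd + HLM 0.5 mg/mL + NADPH 0.5 mg/mL (final); 16 h, 37 C; CellTiter-Glo, 30 min RT, luminescence.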

[7] = p53 small molecule agonists, cell-based qHTS assay with rat liver microsomes: qHTS cell viability counter screen (AID 1963580); also: nearly all actives have a fitted effect of over 45% in size
Outline: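 Counter screen for cytotoxicity under metabolic activation: rat liver microsomes and NADPH, 0.5 mg/mL final each, added with compounds to p53RE-bla HCT-116 cells; 16 h at 37 C, then ATP luminescence read.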

[8] = p53 small molecule agonists, cell-based qHTS assay: qHTS cell viability counter screen (AID 1963581); also: nearly all actives have a fitted effect of over 45% in size
Outline: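 Counter screen read by CellTiter-Glo luminescence (ATP content, 30 min at room temperature), run in the same wells as the beta-lactamase reporter read. HCT-116 p53RE-bla cells saw compounds for 16 h at 37 C.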

[9] = target: Beta-2 adrenergic receptor (Homo sapiens) (UniProt P07550); assay: Adrenergic beta2 receptor (ADRB2) small molecule antagonists, cell-based qHTS assay (AID 1963592); also: series mostly up to about 92 µM; nearly all actives have a fitted effect of over 50% in size
Chain of Beta-2 adrenergic receptor (Homo sapiens) (P07550 whole entry, looked up): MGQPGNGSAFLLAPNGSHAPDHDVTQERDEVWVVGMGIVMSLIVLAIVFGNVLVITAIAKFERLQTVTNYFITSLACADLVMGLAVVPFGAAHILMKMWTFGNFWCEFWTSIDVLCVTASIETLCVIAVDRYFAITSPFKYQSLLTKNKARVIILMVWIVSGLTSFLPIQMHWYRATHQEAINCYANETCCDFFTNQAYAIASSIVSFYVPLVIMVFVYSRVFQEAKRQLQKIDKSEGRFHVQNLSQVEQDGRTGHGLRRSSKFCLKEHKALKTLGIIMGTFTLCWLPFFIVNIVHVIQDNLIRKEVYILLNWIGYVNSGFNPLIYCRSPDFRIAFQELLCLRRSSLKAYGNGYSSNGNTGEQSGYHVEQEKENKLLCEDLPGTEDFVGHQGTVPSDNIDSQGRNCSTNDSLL
Outline: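 Assay format: CHO-ADRB2 cells, 18-20hr seeding at 37C/5% CO2, then compound plus 1nM isoproterenol agonist mix for 0.5hr RT. Homogeneous time-resolved fluorescence cAMP detection after 1hr, expressed as 665/615 nm ratio.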

[10] = target: D(2) dopamine receptor (Homo sapiens) (UniProt P14416); assay: Dopamine D2 receptor (DRD2) small molecule agonists, cell-based qHTS assay (AID 1963594); also: nearly all actives have a fitted effect of over 35% in size
Chain of D(2) dopamine receptor (Homo sapiens) (P14416 whole entry, looked up): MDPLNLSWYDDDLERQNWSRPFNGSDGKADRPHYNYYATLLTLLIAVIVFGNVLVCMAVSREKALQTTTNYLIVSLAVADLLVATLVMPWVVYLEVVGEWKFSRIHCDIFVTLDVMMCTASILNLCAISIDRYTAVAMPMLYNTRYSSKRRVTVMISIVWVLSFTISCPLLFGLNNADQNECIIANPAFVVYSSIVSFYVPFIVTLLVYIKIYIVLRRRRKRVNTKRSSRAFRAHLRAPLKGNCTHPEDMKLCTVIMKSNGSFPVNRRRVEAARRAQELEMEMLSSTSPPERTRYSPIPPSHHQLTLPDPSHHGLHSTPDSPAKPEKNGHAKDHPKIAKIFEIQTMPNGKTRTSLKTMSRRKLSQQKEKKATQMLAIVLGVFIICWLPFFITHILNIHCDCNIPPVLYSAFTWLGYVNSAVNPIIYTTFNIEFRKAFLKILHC
Outline: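 HEK293 cells stably expressing DRD2 were cultured 24 h at 37 C, then given Ro20-1724 (0.1 mM final) and compounds for 10 min at room temperature. NKH477 (200nM) was then added for 30 min. cAMP was read by HTRF.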

[11] = target: D(2) dopamine receptor (Homo sapiens) (UniProt P14416); assay: Dopamine D2 receptor (DRD2) small molecule antagonists, cell-based qHTS assay (AID 1963595; active = well fitted inhibition curve with a large enough effect in the signal ratio in the repeat runs, with a control signal flat; the % refers to the signal ratio)
Outline: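 In this cell-based antagonist screen, compounds act for 10 min at room temperature before a 30 min challenge with 12 nM quinpirole and 200 nM NKH477. cAMP is quantified by HTRF competition in DRD2-HEK293 cells containing 0.1 mM Ro20-1724.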

[12] = target: 5-hydroxytryptamine receptor 2A (Homo sapiens) (UniProt P28223); assay: 5-hydroxytryptamine receptor 2A (HTR2A) small molecule agonists, cell-based qHTS assay (AID 1963587); also: nearly all actives have a fitted effect of over 30% in size
Chain of 5-hydroxytryptamine receptor 2A (Homo sapiens) (P28223 whole entry, looked up): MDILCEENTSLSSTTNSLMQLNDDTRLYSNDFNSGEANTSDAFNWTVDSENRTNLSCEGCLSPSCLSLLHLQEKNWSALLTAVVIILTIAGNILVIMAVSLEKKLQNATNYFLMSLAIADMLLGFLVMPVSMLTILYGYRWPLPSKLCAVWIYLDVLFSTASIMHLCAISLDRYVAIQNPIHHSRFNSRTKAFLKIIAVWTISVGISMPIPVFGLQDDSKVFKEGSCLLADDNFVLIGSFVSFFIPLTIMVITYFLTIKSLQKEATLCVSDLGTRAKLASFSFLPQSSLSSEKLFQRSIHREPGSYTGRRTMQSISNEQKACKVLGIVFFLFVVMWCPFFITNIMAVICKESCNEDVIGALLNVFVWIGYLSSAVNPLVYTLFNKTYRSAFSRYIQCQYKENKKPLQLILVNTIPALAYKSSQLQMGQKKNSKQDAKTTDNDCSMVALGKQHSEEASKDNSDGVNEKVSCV
Outline: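 HTR2A-CHO cells, plated 18 h at 37 C/5% CO2, dye-loaded 1 h at 37 C; compounds in DMSO added by pin tool (agonist mode). Intracellular calcium flux read as kinetic fluorescence on FDSS over 2 min at 1 s intervals.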

[13] = target: Muscarinic acetylcholine receptor M1 (Homo sapiens) (UniProt P11229); assay: Cholinergic receptor muscarinic 1 (CHRM1) small molecule antagonists, cell-based qHTS assay (AID 1963588); also: nearly all actives have a fitted effect of over 40% in size; also: potency is read from the fitted curve at half-maximal effect
Chain of Muscarinic acetylcholine receptor M1 (Homo sapiens) (P11229 whole entry, looked up): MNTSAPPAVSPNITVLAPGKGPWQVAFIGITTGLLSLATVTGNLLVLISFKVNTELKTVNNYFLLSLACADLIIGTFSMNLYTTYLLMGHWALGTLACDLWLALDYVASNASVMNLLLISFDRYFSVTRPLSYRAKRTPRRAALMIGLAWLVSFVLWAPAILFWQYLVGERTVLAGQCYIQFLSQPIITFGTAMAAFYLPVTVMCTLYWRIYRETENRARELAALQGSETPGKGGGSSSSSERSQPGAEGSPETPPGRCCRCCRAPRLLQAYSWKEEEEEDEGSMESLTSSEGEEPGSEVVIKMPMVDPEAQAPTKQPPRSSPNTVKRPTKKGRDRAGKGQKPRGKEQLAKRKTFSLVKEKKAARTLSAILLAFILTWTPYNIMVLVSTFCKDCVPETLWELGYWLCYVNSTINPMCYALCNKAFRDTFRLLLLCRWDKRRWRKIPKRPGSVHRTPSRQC
Outline: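 Compounds were tested at 15 concentrations in three independent runs. Dye-loaded CHRM1-CHO cells were exposed 5 min at room temperature before stimulation by acetylcholine added at 50nM. Intracellular calcium was read kinetically on FDSS for 3 min.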

[14] = target: Muscarinic acetylcholine receptor M1 (Homo sapiens) (UniProt P11229); assay: Cholinergic receptor muscarinic 1 (CHRM1) small molecule agonists, cell-based qHTS assay (AID 1963589); also: nearly all actives have a fitted effect of over 35% in size
Outline: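 Agonist-mode calcium-flux screen: compounds at 15 concentrations, three independent runs, were pin-transferred onto dye-loaded human CHRM1-CHO cells. Fluorescence was then recorded kinetically every second over minutes.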

[15] = cAMP Responsive Elements (CRE) small molecule agonists, cell-based qHTS assay (AID 1963590)
Outline: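 Agonist mode: compound added to CRE-bla HEK 293T cells (2,000/well, 18 h after plating) for 3 h at 37 C/5% CO2. Reporter activity detected via FRET beta-lactamase substrate, 2 h room-temperature loading.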

[16] = cAMP Responsive Elements (CRE) small molecule antagonists, cell-based qHTS assay (AID 1963591; active = well fitted inhibition curve with a large enough effect in the signal ratio in the repeat runs, not every such curve was filed as active; the % refers to the signal ratio)
Outline: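 Antagonist mode: compounds are added alongside the adenylyl cyclase activator NKH477 (0.25 uM final) to CRE-bla HEK293T cells for 3 h. LiveBLAzer FRET substrate, 2 h at room temperature, reports bla expression.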

[17] = target: Beta-2 adrenergic receptor (Homo sapiens) (UniProt P07550); assay: Adrenergic beta2 receptor (ADRB2) small molecule agonists, cell-based qHTS assay (AID 1963593);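 also: CHO cells stably overexpressing human ADRB2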
Outline: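 CHO cells stably over-expressing ADRB2 were plated overnight at 37C, then dosed with compounds plus a stimulation mix containing 100uM IBMX and 25uM Ro-20-1724 for 0.5hr at room temperature. cAMP was measured by HTRF competition, 1hr.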

SMILES	Potency [1]	Potency [2]	Potency [3]	Potency [4]	Potency [5]	Potency [6]	Potency [7]	Potency [8]	Potency [9]	Potency [10]	Potency [11]	Potency [12]	Potency [13]	Potency [14]	Potency [15]	Potency [16]	Potency [17]
Cc1ccc(Cl)c(Nc2ccccc2C(=O)O)c1Cl	inactive	inactive	inactive	inactive	inactive	inactive	inactive	inactive	inactive	inactive	inactive	–	–	–	–	–	–
N=C(N)S(=O)O	inactive	inactive	inactive	inactive	inactive	inactive	inactive	inactive	inactive	inactive	inactive	inactive	inactive	inactive	inactive	–	–
Cc1ccccc1N=C(N)N=C(N)N	inactive	inactive	inactive	inactive	inactive	inactive	inactive	inactive	inactive	inactive	inactive	inactive	–	inactive	–	inactive	inactive
O=C(O)[C@@H]1CSCN1	inactive	inactive	inactive	inactive	inactive	inactive	inactive	inactive	inactive	inactive	inactive	inactive	inactive	inactive	inactive	–	inactive
CCCOc1ccc(S(=O)(=O)N2CCN(CC)CC2)cc1-c1nc2c(CC)n(Cc3ccccn3)nc2c(=O)[nH]1	inactive	inactive	inactive	inactive	inactive	inactive	inactive	inactive	–	–	inactive	inactive	18.8 µM (active)	inactive	–	–	–
COc1nc(C)nc(Cl)c1NC1=NCCN1	inactive	inactive	inactive	inactive	inactive	inactive	inactive	inactive	inactive	inactive	inactive	–	–	–	inactive	inactive	–
C=C(C)c1cccc(C(=C)C)c1	inactive	inactive	inactive	inactive	inactive	inactive	inactive	inactive	inactive	inactive	inactive	inactive	inactive	inactive	inactive	–	–
O=C(O)CNC(=O)c1ccccc1	inactive	inactive	inactive	inactive	inactive	inactive	inactive	inactive	inactive	inactive	inactive	inactive	inactive	inactive	–	inactive	inactive
